# Columns and labels:
# Test in all cases: PBM binding z-score (relative to random genomic background probes); higher = stronger binding; sequences stand for … in GC…GCGATTGACAGCGTAGAATGAAGG
# [1] = test system: RARb homodimer (NR concentration 270 nM)
# Procedure, shortened: (§1)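 For binding z-scores, the reference was random background probes on custom Agilent 4×180K protein-binding microarrays. These arrays were incubated 1 h with ligand-free nuclear receptor dimers in PBS pH 7.4, 2% milk, 0.02% Triton X-100, 1 mM DTT, 0.2 mg/mL BSA and 0.4 mg/ml salmon testes DNA. Fluorescence was scanned after antibody detection of each partner (one per run) and regression-normalized.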
# [2] = test system: RARg:RXRa (NR concentration 270 nM, RXRa partner concentration 90 nM)
# Procedure, shortened: as §1
# [3] = test system: RARg homodimer (NR concentration 270 nM)
# Procedure, shortened: as §1
# [4] = test system: RXRa DBDmut IVT, anti-RXR (DBD mutation: RXRa K156A/R161A, NR concentration 90 nM)
# Procedure, shortened: as §1
# [5] = test system: RXRa homodimer (NR concentration 180 nM)
# Procedure, shortened: as §1
# [6] = test system: THRa:RXRa (NR concentration 90 nM, RXRa partner concentration 90 nM)
# Procedure, shortened: as §1
# [7] = test system: THRa homodimer (NR concentration 90 nM)
# Procedure, shortened: as §1
# [8] = test system: VDR:RXRa (NR concentration 270 nM, RXRa partner concentration 90 nM)
# Procedure, shortened: as §1
# [9] = test system: VDR homodimer (NR concentration 270 nM)
# Procedure, shortened: as §1
Sequence,PBM binding z-score [1],PBM binding z-score [2],PBM binding z-score [3],PBM binding z-score [4],PBM binding z-score [5],PBM binding z-score [6],PBM binding z-score [7],PBM binding z-score [8],PBM binding z-score [9]
GTACCAAGGTGAATAGGTCGTTGAAGAGTAGGCG,2.13,2.81,1.45,-0.183,1.9,1.91,0.593,1.01,0.198
CCTACTGGGCCAGGGTCATTGATCAGTCAAAGCA,2.52,3.5,2.02,0.154,3.7,2.7,0.841,3.14,2.48
ACTAGTAGGCCAAGTTTGGGTCACTCAAACAAAG,2.48,2.53,2.16,0.0627,1.15,2.6,1.31,0.967,0.613
GGGACTGGGGCATCAGCAGGTTACCATAACTTAA,1.91,1.51,1.03,-0.52,0.556,1.66,1.46,0.674,0.605
ACTATTAGTTGACACGAGGGCAACCGATAGGTTG,1.76,1.56,1.34,0.816,1.22,3.07,0.699,1.4,1.07
CAAATTAGGTCAAGAGGTCAAAGTCCGCTTCCCG,5.68,8.43,7.88,3.08,8.85,4.42,2.88,6.35,5.32
CCATACGGGTCACTGACAGGTTATAGCATTTGGA,3.06,5.82,4.78,1.24,5.32,2.84,-0.0458,3.74,1.3
AGTCAAAGTTTAGGACGAGGTAACGTAAAGCACG,0.774,0.936,1.26,0.5,0.477,2.59,1.51,0.00949,0.0811
CGTCCAAGGTCAGAGAGGGCAGTGAATGCCGAGT,4.41,4.86,5.33,3.24,3.8,3.96,1.86,6.5,3.51
ATCGAAAGGTCGAAGGTGAATATACCCACCCGAA,2.61,4.63,3.68,1.35,5.69,2.52,0.227,3.08,0.834
CCTACTGGGCGATCAGGTCATTGATATCAACGTT,2.23,1.35,1.37,0.269,1.02,2.74,2.18,1.67,1.53
ATCTCTAGGTAAAGATAGTGCAGTGAATGCAAAT,-0.372,0.0561,0.36,-0.368,0.254,0.223,-0.337,0.0652,-0.144
TCATATAGGTAAATGCTAGGTGAGAGTCCGATCT,0.0117,0.257,0.032,1.03,0.42,0.935,-0.108,0.644,0.216
CGTACAAGGTCATAGGAGGTCAGTGAAGACAGAT,5.45,6.72,7.17,4.16,6.75,5.49,3.23,6.79,4.19
CCTAGCTGGCCAGGGTCACTCAAGCATTTCGCTT,2.33,3.05,2.03,0.326,3.3,2.88,0.857,2.36,0.994
GCTGCTATGTCAGGTTGGTCAGCTAACGGGTACG,0.477,-0.153,0.0688,0.041,-0.315,-0.187,-0.332,-0.421,-0.186
TCATATAGGTAAATGCAAGGTGAAAGTCCGATCT,1.3,1.09,0.776,1.93,1.36,2.64,1.5,1.37,0.698
CAAACTAGGGCACAGAGGTCAAAGTCCGTGCGTA,4.61,5.79,5.63,2.66,5.91,3.79,1.32,6.64,5.23
TAGCCTAGGTCATTGAGCCAGTATAGTACGCATC,2.68,3.9,4.06,1.72,2.9,2.79,0.737,2.1,1.03
ATCTCTAGGTAAAGCTAGTTCAGTGAATGCAAAT,0.208,0.0635,0.23,-0.0872,0.134,1.15,0.00789,0.818,0.525
TCTAGGAGGACACGAAAGGTCAGAGCTCGACATC,4.84,4.88,5.11,1.35,4.21,3.98,1.4,3.42,0.994
GGAACGAGGGCATGCGAGTTGATAGCATGGCGAT,0.608,1.21,1.6,2.03,0.847,2.7,-0.777,2.9,1.97
TCTATTAGTTGAAGGACAACCGACGAGTCCGTTT,0.756,0.368,0.728,2.05,0.435,0.552,0.684,1.23,1.62
GCGTGTAGATCAAGGTTAAGAAAGACTAAGCTAA,0.225,0.354,0.289,-0.253,0.772,1.54,-0.256,0.0899,-0.286
ATCGAAAGGTCCTGAGGTGAGTATACAGAAAGGC,1.02,1.36,0.977,-0.513,1,1.98,0.778,0.189,-0.0485
ACTATTAGTTGAGACGAGGGCAACAGATAGGTTG,1.17,0.793,0.969,0.472,0.663,2.42,0.255,0.625,1.15

# Source: the supplement of paper PMC6555819
